In the supplement of paper PMC11732987, “Enantioselective OTUD7B fragment discovery through chemoproteomics screening and high-throughput optimisation” (Communications Chemistry, 2025):

Experiments:
Experiment in all cases: log2 ratio of Biotin-Ahx-Ub-VS probe labelling (fragment/DMSO); higher = less target engagement (more negative = stronger competition), active = hit call of the paper (q ≤ 0.05, log2 ratio ≤ -1)
Conditions in all cases: compound concentration: 200 uM; treatment time: 3 h
[1] = biological target: T1, USP19 (UniProt O94966)
T1 sequence (whole entry): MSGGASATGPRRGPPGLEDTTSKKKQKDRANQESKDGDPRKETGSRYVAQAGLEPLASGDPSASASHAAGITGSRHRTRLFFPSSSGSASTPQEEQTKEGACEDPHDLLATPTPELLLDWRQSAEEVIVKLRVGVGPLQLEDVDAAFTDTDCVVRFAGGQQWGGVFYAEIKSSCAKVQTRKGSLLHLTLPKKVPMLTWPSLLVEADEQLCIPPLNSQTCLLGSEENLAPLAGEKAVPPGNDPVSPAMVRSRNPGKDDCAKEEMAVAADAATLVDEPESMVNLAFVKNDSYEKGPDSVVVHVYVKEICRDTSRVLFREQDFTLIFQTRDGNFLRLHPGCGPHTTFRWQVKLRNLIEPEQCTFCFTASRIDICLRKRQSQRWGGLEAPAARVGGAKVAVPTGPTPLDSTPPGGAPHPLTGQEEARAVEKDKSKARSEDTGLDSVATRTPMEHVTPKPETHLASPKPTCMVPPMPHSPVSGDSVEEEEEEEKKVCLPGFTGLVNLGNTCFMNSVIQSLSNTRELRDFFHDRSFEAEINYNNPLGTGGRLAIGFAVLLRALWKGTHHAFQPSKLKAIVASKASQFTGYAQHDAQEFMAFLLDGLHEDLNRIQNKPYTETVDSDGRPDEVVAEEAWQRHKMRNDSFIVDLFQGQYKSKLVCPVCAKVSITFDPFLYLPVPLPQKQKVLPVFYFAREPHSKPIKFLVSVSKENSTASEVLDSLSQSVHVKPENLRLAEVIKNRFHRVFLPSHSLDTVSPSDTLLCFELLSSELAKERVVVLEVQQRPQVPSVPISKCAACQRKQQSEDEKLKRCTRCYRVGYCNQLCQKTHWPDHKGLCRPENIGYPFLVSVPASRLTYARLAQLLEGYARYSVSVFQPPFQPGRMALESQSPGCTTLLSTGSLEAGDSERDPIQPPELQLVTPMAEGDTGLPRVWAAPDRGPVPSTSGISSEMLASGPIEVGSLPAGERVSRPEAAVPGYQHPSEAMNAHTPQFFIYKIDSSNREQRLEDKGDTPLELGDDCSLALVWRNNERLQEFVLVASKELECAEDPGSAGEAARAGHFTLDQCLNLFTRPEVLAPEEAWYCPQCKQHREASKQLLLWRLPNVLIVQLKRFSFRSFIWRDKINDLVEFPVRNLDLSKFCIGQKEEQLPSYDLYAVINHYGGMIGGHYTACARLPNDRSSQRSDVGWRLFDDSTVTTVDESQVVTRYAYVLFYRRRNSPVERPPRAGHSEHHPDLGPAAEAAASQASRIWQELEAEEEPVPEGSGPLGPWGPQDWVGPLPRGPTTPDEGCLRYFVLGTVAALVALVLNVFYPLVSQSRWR
Outline: (§1)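 Labelled DUBs from HEK293T lysate were NeutrAvidin-enriched, digested with LysC and trypsin, and run by diaPASEF LC-MS/MS. Before that, each 495 µg sample in Tris/CHAPS/IGEPAL buffer with protease inhibitors was treated in triplicate with fragment at 200 µM or vehicle for 3 h, then with Biotin-Ahx-Ub-VS at 0.5 µM final for 1 h. Values are average log2 ratios of fragment over vehicle by unpaired t-test, based on global-median-normalised Spectronaut label-free quantities from proteins with ≥2 unique peptides.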

[2] = biological target: T2, USP22 (UniProt Q9UPT9)
T2 sequence (whole entry): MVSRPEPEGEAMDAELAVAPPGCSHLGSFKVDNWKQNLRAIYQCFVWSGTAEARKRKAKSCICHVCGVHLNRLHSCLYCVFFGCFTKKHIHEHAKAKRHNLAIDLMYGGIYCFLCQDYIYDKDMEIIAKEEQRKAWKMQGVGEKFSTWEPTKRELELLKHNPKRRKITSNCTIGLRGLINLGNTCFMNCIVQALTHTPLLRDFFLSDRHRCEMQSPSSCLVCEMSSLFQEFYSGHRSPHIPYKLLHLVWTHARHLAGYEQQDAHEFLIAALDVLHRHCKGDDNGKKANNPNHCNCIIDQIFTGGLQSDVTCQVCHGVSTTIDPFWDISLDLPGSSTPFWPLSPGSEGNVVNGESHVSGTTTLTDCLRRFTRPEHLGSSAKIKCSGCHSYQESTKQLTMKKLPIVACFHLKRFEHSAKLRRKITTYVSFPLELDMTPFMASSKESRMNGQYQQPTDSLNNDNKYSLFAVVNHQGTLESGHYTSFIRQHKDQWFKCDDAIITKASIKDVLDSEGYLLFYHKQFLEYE
Outline: as §1

[3] = biological target: USP24 (UniProt Q9UPU5)
Sequence of USP24 (Q9UPU5 whole entry): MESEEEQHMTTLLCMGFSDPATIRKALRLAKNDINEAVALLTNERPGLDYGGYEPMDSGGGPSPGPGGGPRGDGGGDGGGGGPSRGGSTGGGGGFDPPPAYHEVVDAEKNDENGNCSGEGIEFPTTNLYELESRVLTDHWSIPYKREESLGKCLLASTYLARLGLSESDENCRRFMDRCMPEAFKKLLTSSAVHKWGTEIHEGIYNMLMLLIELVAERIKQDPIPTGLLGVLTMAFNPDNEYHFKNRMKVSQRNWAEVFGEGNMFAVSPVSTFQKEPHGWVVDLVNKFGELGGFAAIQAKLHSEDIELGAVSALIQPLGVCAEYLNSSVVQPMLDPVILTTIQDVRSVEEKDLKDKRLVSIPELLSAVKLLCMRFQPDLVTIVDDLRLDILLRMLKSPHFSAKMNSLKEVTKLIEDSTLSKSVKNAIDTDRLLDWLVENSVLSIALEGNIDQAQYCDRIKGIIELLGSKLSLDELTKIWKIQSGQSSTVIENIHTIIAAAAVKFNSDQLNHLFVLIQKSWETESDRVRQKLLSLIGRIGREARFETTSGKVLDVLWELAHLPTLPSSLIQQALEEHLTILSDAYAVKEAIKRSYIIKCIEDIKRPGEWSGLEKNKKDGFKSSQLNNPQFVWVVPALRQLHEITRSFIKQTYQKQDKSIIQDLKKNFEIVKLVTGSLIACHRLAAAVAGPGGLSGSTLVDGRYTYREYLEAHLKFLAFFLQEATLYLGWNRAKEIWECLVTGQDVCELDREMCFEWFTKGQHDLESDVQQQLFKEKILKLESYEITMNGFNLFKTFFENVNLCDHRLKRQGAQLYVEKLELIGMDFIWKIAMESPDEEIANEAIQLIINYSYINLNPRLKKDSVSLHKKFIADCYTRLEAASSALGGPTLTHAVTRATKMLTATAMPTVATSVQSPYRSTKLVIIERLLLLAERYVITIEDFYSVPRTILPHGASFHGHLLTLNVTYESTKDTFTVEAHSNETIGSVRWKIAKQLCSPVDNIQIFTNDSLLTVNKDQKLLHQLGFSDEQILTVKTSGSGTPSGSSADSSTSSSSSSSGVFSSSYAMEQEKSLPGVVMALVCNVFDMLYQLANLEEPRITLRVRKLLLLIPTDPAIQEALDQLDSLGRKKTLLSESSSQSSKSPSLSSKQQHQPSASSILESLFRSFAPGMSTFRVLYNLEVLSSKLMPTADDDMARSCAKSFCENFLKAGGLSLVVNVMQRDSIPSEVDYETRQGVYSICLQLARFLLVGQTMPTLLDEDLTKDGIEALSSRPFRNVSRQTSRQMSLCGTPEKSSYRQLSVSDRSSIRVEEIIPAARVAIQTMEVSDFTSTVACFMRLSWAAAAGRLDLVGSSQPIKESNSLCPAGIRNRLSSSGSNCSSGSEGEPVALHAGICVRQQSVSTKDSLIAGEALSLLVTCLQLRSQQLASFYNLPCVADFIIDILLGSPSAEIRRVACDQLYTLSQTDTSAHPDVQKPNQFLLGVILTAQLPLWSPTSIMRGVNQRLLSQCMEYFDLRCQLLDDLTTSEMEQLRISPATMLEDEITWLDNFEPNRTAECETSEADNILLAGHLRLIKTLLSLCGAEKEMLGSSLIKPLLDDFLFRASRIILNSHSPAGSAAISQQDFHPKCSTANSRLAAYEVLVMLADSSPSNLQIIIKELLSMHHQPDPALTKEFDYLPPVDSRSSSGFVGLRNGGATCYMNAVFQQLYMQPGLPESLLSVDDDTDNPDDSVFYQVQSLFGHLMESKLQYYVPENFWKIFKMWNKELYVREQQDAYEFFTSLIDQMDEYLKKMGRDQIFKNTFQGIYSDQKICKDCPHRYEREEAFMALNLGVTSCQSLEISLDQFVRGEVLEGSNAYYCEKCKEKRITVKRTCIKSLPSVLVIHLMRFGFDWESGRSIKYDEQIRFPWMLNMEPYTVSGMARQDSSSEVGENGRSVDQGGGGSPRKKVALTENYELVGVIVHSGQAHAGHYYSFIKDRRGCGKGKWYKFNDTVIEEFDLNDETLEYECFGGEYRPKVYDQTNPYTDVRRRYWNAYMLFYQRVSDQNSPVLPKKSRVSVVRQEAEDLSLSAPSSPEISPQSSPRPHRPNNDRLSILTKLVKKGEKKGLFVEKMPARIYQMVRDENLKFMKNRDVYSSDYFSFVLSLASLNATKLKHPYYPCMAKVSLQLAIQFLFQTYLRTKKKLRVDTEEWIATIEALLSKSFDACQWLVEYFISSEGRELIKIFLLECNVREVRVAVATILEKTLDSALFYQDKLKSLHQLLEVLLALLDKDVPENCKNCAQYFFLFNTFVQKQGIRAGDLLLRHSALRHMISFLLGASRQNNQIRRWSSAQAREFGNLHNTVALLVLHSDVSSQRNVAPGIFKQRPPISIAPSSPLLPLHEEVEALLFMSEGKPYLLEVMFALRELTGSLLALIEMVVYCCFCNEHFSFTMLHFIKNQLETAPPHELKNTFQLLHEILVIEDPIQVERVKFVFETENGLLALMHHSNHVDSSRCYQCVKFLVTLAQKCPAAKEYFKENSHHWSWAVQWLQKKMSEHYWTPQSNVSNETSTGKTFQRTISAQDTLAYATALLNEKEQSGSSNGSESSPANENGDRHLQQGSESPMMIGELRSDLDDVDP
Outline: as §1

[4] = biological target: T3, USP25 (UniProt Q9UHP3)
T3 sequence (whole entry): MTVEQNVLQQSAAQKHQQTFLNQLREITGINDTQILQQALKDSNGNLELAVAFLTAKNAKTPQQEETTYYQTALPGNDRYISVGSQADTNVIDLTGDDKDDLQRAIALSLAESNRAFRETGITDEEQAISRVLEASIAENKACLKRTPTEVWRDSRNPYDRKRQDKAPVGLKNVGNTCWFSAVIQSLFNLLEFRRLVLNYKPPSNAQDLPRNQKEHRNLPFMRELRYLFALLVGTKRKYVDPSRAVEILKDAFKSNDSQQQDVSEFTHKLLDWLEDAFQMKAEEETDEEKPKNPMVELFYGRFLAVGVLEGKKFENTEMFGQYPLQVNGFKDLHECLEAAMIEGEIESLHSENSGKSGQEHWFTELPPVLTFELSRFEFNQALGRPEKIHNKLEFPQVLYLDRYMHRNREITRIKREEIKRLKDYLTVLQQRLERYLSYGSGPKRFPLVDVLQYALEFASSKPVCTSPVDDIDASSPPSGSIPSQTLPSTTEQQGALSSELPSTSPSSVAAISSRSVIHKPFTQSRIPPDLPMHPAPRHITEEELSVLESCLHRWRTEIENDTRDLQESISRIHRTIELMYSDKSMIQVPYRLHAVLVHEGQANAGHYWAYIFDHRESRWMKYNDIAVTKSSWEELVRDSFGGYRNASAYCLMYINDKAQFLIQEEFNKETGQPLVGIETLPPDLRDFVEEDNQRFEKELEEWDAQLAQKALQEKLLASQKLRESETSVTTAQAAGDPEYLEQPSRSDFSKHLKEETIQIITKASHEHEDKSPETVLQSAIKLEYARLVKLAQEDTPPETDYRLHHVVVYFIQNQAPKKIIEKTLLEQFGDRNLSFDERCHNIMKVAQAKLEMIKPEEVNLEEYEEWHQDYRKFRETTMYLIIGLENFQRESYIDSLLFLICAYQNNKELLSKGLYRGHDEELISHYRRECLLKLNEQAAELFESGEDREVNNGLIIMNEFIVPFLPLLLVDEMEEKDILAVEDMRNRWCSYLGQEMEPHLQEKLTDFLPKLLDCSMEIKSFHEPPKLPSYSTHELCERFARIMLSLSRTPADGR
Outline: as §1

[5] = biological target: T4, USP28 (UniProt Q96RU2)
T4 sequence (whole entry): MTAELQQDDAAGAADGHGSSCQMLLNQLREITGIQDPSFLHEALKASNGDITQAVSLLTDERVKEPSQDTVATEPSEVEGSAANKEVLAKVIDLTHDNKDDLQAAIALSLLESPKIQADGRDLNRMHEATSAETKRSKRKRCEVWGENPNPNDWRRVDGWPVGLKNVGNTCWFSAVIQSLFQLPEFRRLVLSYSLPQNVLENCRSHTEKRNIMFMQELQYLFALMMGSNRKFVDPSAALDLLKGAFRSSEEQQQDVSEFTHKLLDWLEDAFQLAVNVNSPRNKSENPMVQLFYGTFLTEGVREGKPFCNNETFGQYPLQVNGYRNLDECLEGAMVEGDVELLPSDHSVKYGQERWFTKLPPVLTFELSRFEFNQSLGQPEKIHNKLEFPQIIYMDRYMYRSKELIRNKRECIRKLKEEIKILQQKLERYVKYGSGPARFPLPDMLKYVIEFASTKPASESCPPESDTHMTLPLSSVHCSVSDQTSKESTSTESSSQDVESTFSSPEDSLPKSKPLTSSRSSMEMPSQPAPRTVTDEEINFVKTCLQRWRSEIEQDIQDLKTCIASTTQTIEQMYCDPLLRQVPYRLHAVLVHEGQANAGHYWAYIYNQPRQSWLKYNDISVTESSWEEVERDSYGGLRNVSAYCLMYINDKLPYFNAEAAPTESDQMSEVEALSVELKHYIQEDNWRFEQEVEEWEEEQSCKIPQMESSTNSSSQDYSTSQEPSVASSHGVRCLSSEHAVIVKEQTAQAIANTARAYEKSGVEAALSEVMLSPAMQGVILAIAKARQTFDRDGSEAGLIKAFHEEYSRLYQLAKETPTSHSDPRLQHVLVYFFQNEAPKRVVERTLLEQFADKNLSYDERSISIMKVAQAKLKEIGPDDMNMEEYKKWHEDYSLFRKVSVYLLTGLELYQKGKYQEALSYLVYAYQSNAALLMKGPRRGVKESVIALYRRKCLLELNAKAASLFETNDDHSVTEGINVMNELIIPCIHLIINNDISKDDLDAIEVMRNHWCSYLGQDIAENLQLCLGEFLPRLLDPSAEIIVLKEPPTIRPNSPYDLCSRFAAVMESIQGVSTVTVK
Outline: as §1

Measured: log2 ratio of Biotin-Ahx-Ub-VS probe labelling

O=C(CCl)N1CCC[C@@H]1c1ccon1
inactive: [1] -0.377 | [2] -0.153 | [3] -0.653 | [4] -0.618 | [5] -0.64
